{"source": "PubChem BioAssay (NCI)", "note": "This is part of a sample that, as a whole, favours compounds with a hit. Of some 83,000 tested, about 20% had one in any assay.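 Testing used 96-well plates and a 48-hour single-concentration exposure. Example: -40 means 40% of the starting cells died.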 Calls of active or inactive are those of the source."}
{"test_system": "UO-31 renal", "experiment": "NCI-60 one-dose screen, 48 h (100 = growth as untreated, 0 = no growth, -100 = all killed)", "details": "10 µM", "experimental": "Growth inhibition of the UO-31 human tumor cell line is measured as a screen for anti-cancer activity. Cells are grown in 96 well plates and exposed to the test compound for 48 hours. Compounds are tested at a single concentration, which is 10^-5 M for most compounds. The reported endpoint is percent growth (GI% or GIPRCNT), where numbers from 0 - 100% represent growth inhibition, and numbers from -100% - 0 represent cell death. For example, a value of 40 represents 60% growth inhibition. A value of 0 means no net growth occurred over the course of the experiment. A value of -40 indicates 40% of cells at the beginning of the experiment died by the end of the experiment. A value of -100 means all cells are dead at the end of the experiment.\nNCI-60 Human Tumor Cell Lines Screen was performed using the standard one-dose NCI protocol, which is described in more detail at https://dtp.cancer.gov/discovery_development/nci-60/default.htm.\nCompounds with GIPRCNT values below 10 were considered active. Activity score was based on GIPRCNT using the following formula: […]\nScore is 0 for GIPRCNT values of 100 or above, 50 for GIPRCNT values of 0, and 100 for GIPRCNT values of -100."}
{"smiles": "CN(C)CCc1cn(C2CCC2)c2cccc(O)c12", "growth": "47.8% (inactive)"}
{"smiles": "CC(C)N=C([Se])NC(=O)c1ccccc1", "growth": "-99% (active)"}
{"smiles": "O=C(/C=C/c1ccc(Cl)cc1Cl)c1nc2ccccc2n1Cc1ccc(F)cc1", "growth": "36.5% (inactive)"}
{"smiles": "CCC[Se]C(=O)c1ccc(C(=O)[Se]CCC)s1", "growth": "-55.5% (active)"}
{"smiles": "C#CC[Se]C(=O)c1ccc(C(=O)[Se]CC#C)s1", "growth": "47.8% (inactive)"}
{"smiles": "COc1cc2cc(C(=O)N3C[C@@H](CCl)c4c3cc(OC(=O)N3CCN(C)[C@@H]5CSSC[C@H]53)c3ccccc43)[nH]c2c(OC)c1OC", "growth": "-52% (active)"}
{"smiles": "O=C(/C=C/c1ccccc1Cl)c1nc2ccccc2n1Cc1ccc(F)cc1", "growth": "-99.6% (active)"}
{"smiles": "O=C(/C=C/c1ccc(F)cc1)c1nc2ccccc2n1Cc1ccc(F)cc1", "growth": "-33.6% (active)"}
{"smiles": "CCOP(=O)(OCC)C(NC(C)=O)C(=O)SCCN", "note": "(stereo not given)", "growth": "81% (inactive)"}
{"smiles": "CC1=C(CCC=O)C2=C(C)C3(CC3)[C@@](C)(O)C(=O)C2=C1", "growth": "-99.7% (active)"}
{"smiles": "C=CC[Se]C(=O)c1cncc(C(=O)[Se]CC=C)c1", "growth": "-98.4% (active)"}
{"smiles": "COC(=O)CCn1c(-c2ccc(-n3cc(-c4ccc(O[C@H]5O[C@@H]6OC7(C)CC[C@H]8[C@H](C)CC[C@@H]([C@H]5C)[C@@]68OO7)cc4)nn3)cc2)nc2ccccc21", "growth": "6.53% (active)"}
{"smiles": "O=C(/C=C/c1ccco1)c1nc2ccccc2n1Cc1ccc(Br)cc1", "growth": "34.4% (inactive)"}
{"smiles": "CC(C)C[C@H](NC(=O)CNC(=O)C[C@H]1O[C@@H]2OC3(C)CC[C@H]4[C@H](C)CC[C@@H]([C@H]1C)[C@@]24OO3)B(O)O", "growth": "15.5% (inactive)"}
{"smiles": "O=C(/C=C/c1cccc(Br)c1)c1nc2ccccc2n1Cc1ccc(Br)cc1", "growth": "-57.3% (active)"}
{"smiles": "O=C(/C=C/c1ccccc1)c1nc2ccccc2n1Cc1ccc(F)cc1", "growth": "-78.5% (active)"}
{"smiles": "CC[C@]12C=CCN3CC[C@@]4(c5ccc(OC)cc5N(C)[C@H]4[C@@](O)(C(=O)OC)[C@@H]1OC(=O)CCCC[P+](c1ccc(C)cc1)(c1ccc(C)cc1)c1ccc(C)cc1)[C@@H]32", "growth": "-96% (active)"}
{"smiles": "O=C([Se]C1C=CCCC1)c1ccc(C(=O)[Se]C2C=CCCC2)s1", "note": "(stereo not given)", "growth": "-100% (active)"}
{"smiles": "CC12OOC(C)(OO1)C2CCC(=O)OCCNc1ccnc2cc(Cl)ccc12", "note": "(stereo not given)", "growth": "-97.2% (active)"}
{"smiles": "COCCOCCOCCOc1ccc(-n2cc(CCCN(CCNc3ccnc4cc(Cl)ccc34)C(=O)CCC(=O)O[C@@H]3O[C@@H]4OC5(C)CC[C@H]6[C@H](C)CC[C@@H]([C@H]3C)[C@@]46OO5)nn2)cc1", "growth": "16.4% (inactive)"}
{"smiles": "O=C(/C=C/c1ccc(Cl)cc1)c1nc2ccccc2n1Cc1ccc(F)cc1", "growth": "31.4% (inactive)"}
{"smiles": "CC[C@]12C=CCN3CC[C@@]4(c5ccc(OC)cc5N(C)[C@H]4[C@@](O)(C(=O)OC)[C@@H]1OC(=O)CCC[P+](C1CCCCC1)(C1CCCCC1)C1CCCCC1)[C@@H]32", "growth": "76.8% (inactive)"}
{"smiles": "O=C(NC([Se])=NC1CCCCC1)c1ccc2c(c1)OCO2", "growth": "38.5% (inactive)"}
{"smiles": "COc1ccc(OC)c(/C=C/C(=O)c2nc3ccccc3n2Cc2ccc(F)cc2)c1", "growth": "-43.9% (active)"}
{"smiles": "C[C@H]1[C@H](OC(=O)CCC(=O)N(CCCc2cn(-c3ccc([N+](=O)[O-])cc3)nn2)CCNc2ccnc3cc(Cl)ccc23)O[C@@H]2OC3(C)CC[C@H]4[C@H](C)CC[C@@H]1[C@@]24OO3", "growth": "18.3% (inactive)"}
{"smiles": "C#CCCCN(CCNc1ccnc2cc(Cl)ccc12)C(=O)CCC(=O)O[C@@H]1O[C@@H]2OC3(C)CC[C@H]4[C@H](C)CC[C@@H]([C@H]1C)[C@@]24OO3", "growth": "14.3% (inactive)"}
{"smiles": "CC12OOC(C)(OO1)C2CCC(=O)NCCNc1ccnc2cc(Cl)ccc12", "note": "(stereo not given)", "growth": "76.1% (inactive)"}
{"smiles": "COc1ccc2cc([C@H](C)C(=O)[Se]CCC#N)ccc2c1", "growth": "-71.2% (active)"}
{"smiles": "O=C(/C=C/c1ccco1)c1nc2ccccc2n1Cc1ccc(F)cc1", "growth": "46.8% (inactive)"}
{"smiles": "CC12OOC(C)(OO1)C2CCC(=O)NCCCNc1ccnc2cc(Cl)ccc12", "note": "(stereo not given)", "growth": "-99.4% (active)"}
{"smiles": "COC(=O)C[C@](O)(CCC(C)C)C(=O)O[C@H]1C(OC)=C[C@@]23CCCN2CCc2cc4c(cc2[C@@H]13)OCO4", "growth": "-25.3% (active)"}
{"smiles": "O=C(/C=C/c1ccccc1)c1nc2ccccc2n1Cc1ccc(Br)cc1", "growth": "-94.9% (active)"}
{"smiles": "CC1=C(C=O)C2=C(C)C3(CC3)[C@@](C)(O)C(=O)C2=C1", "growth": "11.2% (inactive)"}
{"smiles": "C[C@H]1[C@H](OC(=O)CCC(=O)N(CCCc2cn(-c3ccc(CN4CCOCC4)cc3)nn2)CCNc2ccnc3cc(Cl)ccc23)O[C@@H]2OC3(C)CC[C@H]4[C@H](C)CC[C@@H]1[C@@]24OO3", "growth": "13.1% (inactive)"}
{"smiles": "CC12CCC3(CCC(=O)NCCCNc4ccnc5cc(Cl)ccc45)[C@@](C)(OO[C@]3(C)O1)O2", "growth": "-50.1% (active)"}
{"smiles": "O=C(NCCCCC(c1ccc(F)cc1)c1ccc(F)cc1)Nc1ccc([N+](=O)[O-])c(C(F)(F)F)c1", "growth": "0% (active)"}
{"smiles": "CC[C@]12C=CCN3CC[C@@]4(c5ccc(OC)cc5N(C)[C@H]4[C@@](O)(C(=O)OC)[C@@H]1OC(=O)CCC[P+](c1ccc(C)cc1)(c1ccc(C)cc1)c1ccc(C)cc1)[C@@H]32", "growth": "-97.4% (active)"}
{"smiles": "O=C(/C=C/c1ccc(Cl)cc1Cl)c1nc2ccccc2n1Cc1ccc(Br)cc1", "growth": "50.9% (inactive)"}
{"smiles": "COCCOCCOCCOc1ccc(-n2cc(-c3ccc(O[C@H]4O[C@@H]5OC6(C)CC[C@H]7[C@H](C)CC[C@@H]([C@H]4C)[C@@]57OO6)cc3)nn2)cc1", "growth": "11.5% (inactive)"}
{"smiles": "O=C(/C=C/c1cccc(Br)c1)c1nc2ccccc2n1Cc1ccc(F)cc1", "growth": "41.8% (inactive)"}
